The list is not random: actives were taken first. Their share in the collection is about 4.2%.
DAX1 StAR inh: blocks DAX1 repression of SF-1 activated StAR promoter; 370,000 tested, 1.1% active; AID 652010; inhibition, % at 6.8 µM; HEK293T StAR-luciferase reporter, SF-1/DAX-1 repression relief;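 active = inhibition above the mean over all tested compounds plus 3 SD, cut at about 3.6% in these data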;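 also: higher inhibition means more luminescence from relief of DAX-1 repression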
ssDAF-12 act: S. stercoralis DAF-12 activation, primary screen; AID 652126; HEK293 ssDAF-12/GRIP1 lit1-tk-luc reporter, luminescence; % of 3 µM dafachronic acid response; 370,000 tested, 1% active; activation, % at 6.8 µM;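 active = activation above the mean over all tested compounds plus 3 SD, cut at about 0.9% in these data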
hgDAF12 agonist: hgDAF-12 agonism, primary luciferase screen; HEK293 GAL4-hgDAF12 UAS-luciferase reporter, agonist luminescence; normalized to butyrate control; activation, % at 6.8 µM; 370,000 tested, 1.8% active; AID 687014;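 active = activation above a cutoff set at the mean of all screened compounds plus 3 SD, cut at about 10% in these data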
SMARCA2 activ: increases SMARCA2 function in MMTV reporter cells; MG213 cells, MMTV-luciferase reporter, dexamethasone, overnight; activation, % at 9.1 µM; 370,000 tested, 1% active; AID 652017; in the data active = activation above about 7.8%
hcDAF12 agonist: activates DAF-12 receptor from parasite H. contortus. HEK293 hcDAF-12 lit1-tk-luc reporter, luminescence; 0% DMSO, 100% Δ7-dafachronic acid. activation, % at 6.8 µM. 370,000 tested, 1.4% active. AID 652067;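 active = activation above the mean of all tested compounds plus 3 SD, cut at about 5.5% in these data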
hgDAF12 ag: hgDAF-12 agonism, confirmation assay. shares compounds with hgDAF12 agonist. HEK293 GAL4-hgDAF12 luciferase reporter, agonist mode; percent of butyrate response. activation, % at 6.8 µM. 3,300 tested, 80% active. AID 743050;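 active = mean activation over triplicate wells above the hit cutoff derived from the earlier primary screen, cut at about 11% in these data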
LXRb DAF12 ctr: counter-screen for DAF-12 agonists: agonists of human LXR-beta; AID 743051; 3,300 tested, under 10 active; shares compounds with hgDAF12 agonist; activation, % at 6.8 µM; HEK293 Gal4-LXR luciferase reporter, 24 h;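 active = mean activation of the triplicate above a set limit carried over from the primary screen, none filed active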
Target sequence (P55055 whole entry, looked up, the tested form may be a part): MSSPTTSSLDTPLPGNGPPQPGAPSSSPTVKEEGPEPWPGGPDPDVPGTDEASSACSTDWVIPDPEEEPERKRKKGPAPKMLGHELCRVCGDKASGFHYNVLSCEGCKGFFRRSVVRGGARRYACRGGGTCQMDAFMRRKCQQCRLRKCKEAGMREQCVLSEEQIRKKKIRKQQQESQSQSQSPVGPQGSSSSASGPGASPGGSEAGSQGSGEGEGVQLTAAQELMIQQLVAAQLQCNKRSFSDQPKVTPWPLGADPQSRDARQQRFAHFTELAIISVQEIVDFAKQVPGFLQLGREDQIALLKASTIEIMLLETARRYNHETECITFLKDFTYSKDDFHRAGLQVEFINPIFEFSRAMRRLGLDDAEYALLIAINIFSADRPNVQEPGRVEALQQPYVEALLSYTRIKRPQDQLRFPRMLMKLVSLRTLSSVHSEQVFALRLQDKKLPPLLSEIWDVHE
Hits are given with their value; i = inactive; nt = no result given.

SMILES	DAX1 StAR inh	ssDAF-12 act	hgDAF12 agonist	SMARCA2 activ	hcDAF12 agonist	hgDAF12 ag	LXRb DAF12 ctr
CCCn1c(C)cc(C(=O)COc2ncnc3sccc23)c1C	i	i	14	i	i	13	i
CCOC(=O)[C@]12CCCCC/C=C\1N(CCc1ccc(Cl)cc1)C(=O)[C@H]2CC(=O)N1CCC(c2ccccc2)CC1	i	i	i	i	i	nt	nt
CCn1c(Cc2cccs2)nnc1SCC(=O)Nc1ccc(OCc2ccccc2)cc1	i	i	i	i	i	nt	nt
COC(=O)[C@]1(Sc2ccc(C)cc2)CC(=O)N[C@@H]1c1ccccc1	i	i	i	i	i	nt	nt
CCCCCN(C(=O)CCC(=O)OCC(=O)N(C)C1CCCCC1)c1c(N)n(CCCC)c(=O)[nH]c1=O	i	i	14.3	i	i	i	i
CC(O)CNc1nc2c(c(=O)n(Cc3cccc(Cl)c3)c(=O)n2C)n1C (stereo unspecified)	i	i	i	i	i	nt	nt
Nc1nc2ccccc2n1C(=O)CCc1ccccc1	i	i	14	i	i	18	i
O=C(COC(=O)c1ccccc1O)Nc1ccc2ccccc2c1	i	i	i	i	i	nt	nt
O=C(Nc1ccc(N2CCCC2)cc1)c1ccc2ccccc2c1	i	i	16	i	i	12	i
S=c1[nH]nc(-c2ccc(Cl)cc2Cl)n1Cc1ccccc1	i	i	i	i	i	nt	nt
Nc1nc2ccc(O)cc2s1	i	i	i	i	i	nt	nt
COc1cc(OC)c2c(O)c3c(=O)cc(C)oc3c(-c3c(OC)cc4cc5c(c(O)c4c3O)C(=O)CC(C)(O)O5)c2c1 (stereo unspecified)	i	i	i	i	i	nt	nt
CCOc1ccc(-c2n[nH]c(C(=O)NN)c2C)cc1	i	i	16	i	i	i	i
COc1ccc(CCNC(=O)c2cc(C(C)C)on2)cc1OC	i	i	i	i	i	nt	nt
COC(=O)c1ccccc1Oc1ccc(NC(=O)c2ccco2)cc1	i	i	13.5	i	i	i	i
COCCCNC(=O)C[C@H]1C[C@@]2(C(=O)OC)C(=C[C@H](C(C)(C)C)O[C@@H]2C)N(CCc2ccc(OC)c(OC)c2)C1=O	i	i	i	i	i	nt	nt
Nc1ccccc1NC(=O)NC(=O)c1ccccc1	i	2.0	16	i	i	16	i
COc1ccc(NC(=O)c2cc3ccccc3cc2O)cc1	i	i	15.4	i	i	15.8	i
O=C(Nc1ccc(N2CCOCC2)c(Cl)c1)c1cccc(F)c1	i	i	14	i	i	16	i
c1nc(NC[C@@H]2CCCO2)c2cc(-c3ccc4c(c3)OCO4)ccc2n1	nt	i	i	nt	i	nt	nt
CC(=O)c1ccc(NC(=O)c2noc3c2CCCCC3)cc1	3.8	i	14	i	i	17	i
O=C(Nc1ccc2c(c1)OCO2)c1n[nH]c(=O)c2ccccc12	i	i	17.6	i	i	i	i
Clc1ccc(-c2nnc(-c3cccnc3)o2)cc1	i	i	i	i	i	nt	nt
COc1ccc(CN2C(=O)CN(S(C)(=O)=O)CC2(C)c2nnnn2C2CCCCC2)cc1 (stereo unspecified)	i	i	i	i	i	nt	nt
O=C(NCc1ccccc1)c1cccc(COc2ccc3c(c2)CCC3)c1	i	i	21.2	i	i	17.4	i
SMILES	DAX1 StAR inh	ssDAF-12 act	hgDAF12 agonist	SMARCA2 activ	hcDAF12 agonist	hgDAF12 ag	LXRb DAF12 ctr
COc1ccc(-n2c(SCC(=O)Nc3cc(C)c(NC(=O)c4ccccc4)cc3OC)nnc2-c2ccco2)cc1	i	i	i	i	i	nt	nt
O=C(Nc1ccc(C(O)(C(F)(F)F)C(F)(F)F)cc1)c1ccc(Cl)cc1	nt	i	14	nt	i	i	i
CCN(CC)C(=O)CSc1nnc(-c2cccs2)o1	i	i	i	i	i	nt	nt
COc1ccc(-c2cc(=O)c3cccc(CC(=O)O)c3o2)cc1	i	i	i	i	i	nt	nt
O=C(Nc1cccc2cccnc12)c1cccnc1	i	i	i	i	i	nt	nt
Cc1ccc(CN2CCN(CC(C)C)C(CCO)C2)s1 (stereo unspecified)	i	i	15.1	i	i	i	i
C/C(=N\Nc1nccnc1Cl)c1ccc([N+](=O)[O-])cc1	i	i	15	i	i	i	i
Cc1cccc(C2c3[nH]c4ccccc4c3CCN2C(=O)Cc2nc(-c3ccccc3)n[nH]2)n1 (stereo unspecified)	i	i	i	i	i	nt	nt
O=C(Nc1ccc(NC(=O)c2ccco2)nc1)c1cccc(F)c1	i	i	13.4	i	i	16.2	i
CC(C)n1cc(NC(=O)c2cc(-c3ccccc3)on2)cn1	i	i	14	i	i	16	i
CN(C)c1ccc(C(C#N)c2ccccc2)nn1 (stereo unspecified)	i	2.1	21.1	i	6.1	i	i
O=C(c1cc(-c2cccc(Cl)c2)on1)N1CCCC1	i	i	i	i	i	nt	nt
CC(C)C[C@H]1CNC(=S)N1C[C@H]1CCCN1C[C@H](CC(C)C)N1C[C@H](Cc2ccc(O)cc2)N(CC2CCCCC2)C1=S	i	i	i	i	i	nt	nt
Cn1cccc1/C=C(\C#N)C(N)=S	i	i	i	i	i	nt	nt
O=C(/C=C/Nc1ccc(Oc2ccccc2Cl)cc1)c1ccco1	i	i	14.6	i	i	16.6	i
O=C(COc1ccccc1[N+](=O)[O-])Nc1ccc(Br)cc1	i	i	16.4	i	i	11.3	i
O=C(N/N=C/c1cn(-c2ccccc2)nc1-c1cc2ccccc2o1)c1c[nH]c2ccccc12	i	i	19.0	i	i	12.8	i
COc1cccc(/C=C2/Sc3ccc(C(=O)NC4CC4)cc3NC2=O)c1	i	i	i	i	i	nt	nt
C=CCNc1nc(-c2ccc(Cl)cc2)cs1	i	i	14	i	i	15	i
O=C(Nc1ccc2c(c1)CCC2)c1cc(F)cc(F)c1	4.1	i	14	i	i	13	i
Nc1c(C(=O)O)ccc2c1C(=O)c1ccccc1C2=O	i	i	i	i	i	nt	nt
COC(=O)c1ccc2nc(NC(=O)C(C)C)sc2c1	i	i	14	i	i	15	i
COc1cc(SC)ccc1C(=O)NCCOc1ccc(F)cc1	i	i	16.8	i	i	i	i
O=C(Nc1ccc(N2CCCCC2)cc1)c1cncc(Br)c1	i	i	15	i	i	14	i
CNc1ncc(C(=O)c2ccc(Br)cc2)s1	i	i	26.2	i	i	15.9	i
O=C(/C(C=Nc1cc2c(oc1=O)CCCC2=O)=C(\O)c1ccccc1)c1ccccc1	i	i	13.6	i	i	i	i
CCCCOCCCNC(=O)C[C@H]1C[C@@]2(C(=O)OC)C(=C[C@H](COCc3ccccc3)O[C@@H]2C)N(Cc2ccc(Cl)cc2Cl)C1=O	i	i	i	i	i	nt	nt
COc1cc(C(NC(=O)C(F)(F)F)C2CCCC=C2c2ccccc2)cc(OC)c1OC (stereo unspecified)	i	i	i	i	i	nt	nt
Cc1ccc(N2C(=O)c3ccc(N)cc3C2=O)cc1	i	i	15.7	i	i	16.0	i
